Results as given in PubChem BioAssay (NCATS).
Inconclusive results are not listed. Calls of active or inactive are those of the source. Unless noted, calls follow the shape of the dose curve; as a rule, active = well fitted curve in the direction sought with a large enough effect; inconclusive = small, poorly fitted or top-dose-only effect, or another doubt; inactive = no such curve, though single readings can be large; an effect the other way counts as inactive or inconclusive.

Tests used:
[1] = Counterscreen for APE1 Inhibitors: Fluorescent Dye Displacement Validation Assay (AID 1707)
Summary of the method: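 Thiazole Orange (250 nM) bound to 50 nM TAMRA-labelled dsDNA with tetrahydrofuran abasic site; displacement by DNA-binding compounds lowers fluorescence. Buffer 50 mM Tris-HCl pH 7.5, 50 mM NaCl, 2 mM MgCl2, 0.01% Tween-20; endpoint read at 480/540 nm.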

[2] = biological target: Endonuclease 4 (Escherichia coli (strain K12)) (UniProt P0A6C1); experiment: Counterscreen for APE1 Inhibitors: qHTS Validation Assay for Inhibitors of Endonuclease IV (AID 1708)
Summary of the method: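 Enzymatic AP-site incision assay using a double-stranded THF substrate labelled with TAMRA and BHQ-2; released fluorescence signals activity. Enzyme 2 nM, substrate 50 nM, 15 min compound preincubation.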

[3] = qHTS for differential inhibitors of proliferation of Plasmodium falciparum line 7G8 (AID 1815);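 also: parasite growth measured after three days of incubation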; also: potency is read from the fitted curve at half-maximal effect
[4] = qHTS for differential inhibitors of proliferation of Plasmodium falciparum line GB4 (AID 1816); details: Potency: Plasmodium falciparum GB4 proliferation inhibition;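 also: parasite growth measured after 72 h incubation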; also: potency is read from the fitted curve at half-maximal effect
[5] = qHTS for differential inhibitors of proliferation of Plasmodium falciparum line 3D7 (AID 1876); also: potency is read from the fitted curve at half-maximal effect
[6] = qHTS for differential inhibitors of proliferation of Plasmodium falciparum line D10 (AID 1877);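 also: parasites grown with compound for 72 h before DNA staining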; also: potency is read from the fitted curve at half-maximal effect
[7] = qHTS for differential inhibitors of proliferation of Plasmodium falciparum line Dd2 (AID 1882); details: Potency: Plasmodium falciparum Dd2 proliferation inhibition; also: nearly all actives have a fitted effect of over 65% in size; also: potency is read from the fitted curve at half-maximal effect
Summary of the method: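 SYBR Green I DNA fluorescence read-out, ex 485/em 535 nm. Signals were normalized to 0.29 uM artemisinin and DMSO wells, then corrected using vehicle-only plates flanking each stack. Parasite growth ran 72 h in erythrocytes before lysis.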

[8] = qHTS for differential inhibitors of proliferation of Plasmodium falciparum line W2 (AID 1883); details: Potency: Plasmodium falciparum W2 proliferation inhibition;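 also: parasites grown with compound for 72 h before lysis and staining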; also: potency is read from the fitted curve at half-maximal effect
[9] = qHTS for differential inhibitors of proliferation of Plasmodium falciparum line HB3 (AID 1886); details: Potency: Plasmodium falciparum HB3 proliferation inhibition;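 also: parasites grown with compound for 72 h before SYBR Green readout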; also: potency is read from the fitted curve at half-maximal effect
[10] = qHTS Assay for Modulators of Human Peripheral Myelin Protein 22 (PMP22) Expression/Activity (AID 1967; active = well fitted curve in the direction sought with a large enough effect in the signal ratio; the % refers to the signal ratio)
Summary of the method: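 Quantitative HTS in a mouse Schwann cell line expressing dual click beetle luciferases: Pmp22 promoter (green) and control EF-alpha promoter (red). After 24h treatment, corrected green/red signal ratio gave %Activity relative to untreated cells.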

Measured: Potency

CCN(CC)C(=O)c1ccc(O)c(OC)c1
inactive: [1] | [2] | [3] | [4] | [5] | [6] | [7] | [8] | [9]

O=C1NCC2(CCN(CCc3ccccc3)CC2)O1
inactive: [1] | [3] | [5] | [6] | [7] | [9] | [10]

O=c1cc(-c2ccc(O)cc2)oc2cc(O)cc(O)c12
inactive: [7]
active: [3] 11.2 µM | [4] 14.1 µM | [5] 12.6 µM | [8] 10 µM | [9] 11.2 µM

CCN(CC)CCOC(=O)c1ccc(N)cc1
inactive: [1] | [3] | [4] | [5] | [6] | [7] | [9]

COC(=O)[C@@H]1[C@H]2C[C@H]3c4[nH]c5ccccc5c4CCN3C[C@@H]2CC[C@@H]1O
inactive: [1] | [2] | [7]

CC1=C(/C=C/C(C)=C/C=C/C(C)=C/C(=O)Nc2ccc(O)cc2)C(C)(C)CCC1
inactive: [1] | [2]
active: [3] 3.55 µM | [4] 6.31 µM | [5] 11.2 µM | [6] 12.6 µM | [7] 11.2 µM | [8] 3.98 µM | [9] 12.6 µM

NCCS
inactive: [1] | [2] | [3] | [4] | [5] | [6] | [7] | [8] | [9]

C[N+](C)(C)CCCCCC[N+](C)(C)C
inactive: [1] | [2] | [3] | [4] | [5] | [6] | [7] | [8] | [9]

Cc1cccc(C)c1OCC(C)N (stereo unspecified)
active: [3] 12.6 µM | [4] 12.6 µM | [8] 7.94 µM
inactive: [1] | [2] | [5] | [6] | [9]

CC/C(=C(\c1ccccc1)c1ccc(OCCN(C)C)cc1)c1ccccc1
active: [3] 8.91 µM | [4] 12.6 µM | [5] 11.2 µM | [6] 11.2 µM | [7] 11.2 µM | [8] 7.94 µM | [9] 11.2 µM
inactive: [1]

CCCCC1C(=O)N(c2ccccc2)N(c2ccccc2)C1=O
inactive: [1] | [2]
active: [4] 14.1 µM | [5] 11.2 µM | [8] 11.2 µM

Clc1ccc(Cn2c(CN3CCCC3)nc3ccccc32)cc1
active: [3] 7.08 µM | [4] 10 µM | [5] 11.2 µM | [8] 5.62 µM | [9] 11.2 µM
inactive: [1] | [2]

CC1(C)CCC2=C(O1)c1ccccc1C(=O)C2=O
inactive: [1] | [2]
active: [3] 3.55 µM | [4] 3.98 µM | [5] 10 µM | [6] 11.2 µM | [7] 12.6 µM | [8] 7.08 µM | [9] 12.6 µM

CCCNC(=O)NS(=O)(=O)c1ccc(Cl)cc1
inactive: [1] | [2] | [3] | [4] | [5] | [6] | [7] | [8] | [9]

CC(=O)N[C@@H](CS)C(=O)O
inactive: [1] | [2] | [3] | [4] | [5] | [6] | [7] | [8] | [9]

CC(=O)CCCCn1c(=O)c2c(ncn2C)n(C)c1=O
inactive: [1] | [3] | [4] | [5] | [6] | [7] | [8] | [9]

COc1cccc(-c2cc(=O)c3ccccc3o2)c1N
active: [8] 12.6 µM
inactive: [1] | [2] | [7]

CCN1CCC[C@H]1CNC(=O)c1cc(S(N)(=O)=O)ccc1OC
inactive: [1] | [2] | [3] | [4] | [5] | [6] | [7] | [8] | [9]

CC(C)(C)c1ccc(C(O)CCCN2CCC(C(O)(c3ccccc3)c3ccccc3)CC2)cc1 (stereo unspecified)
inactive: [1]

NC(N)=Nc1nc(CSCC/C(N)=N/S(N)(=O)=O)cs1
inactive: [1] | [2] | [3] | [4] | [5] | [6] | [7] | [8] | [9]

CN(C)CCC(c1ccccc1)c1ccccn1 (stereo unspecified)
active: [4] 5.62 µM | [8] 3.55 µM
inactive: [1] | [2] | [5] | [6] | [9]

CC(=O)c1ccc(S(=O)(=O)NC(=O)NC2CCCCC2)cc1
inactive: [1] | [2] | [3] | [4] | [5] | [6] | [7] | [8] | [9]

CCN(CC)CCNC(=O)c1ccc(N)cc1
inactive: [1] | [2] | [3] | [4] | [5] | [6] | [7] | [8] | [9]

CC(C)NCC(O)COc1cccc2[nH]ccc12 (stereo unspecified)
inactive: [1]

O=c1c(-c2ccc(O)cc2)coc2cc(O)ccc12
inactive: [1] | [2] | [3] | [4] | [5] | [6] | [7] | [8] | [9]

O=C1NC(=O)C(c2ccccc2)(c2ccccc2)N1
inactive: [1] | [3] | [4] | [5] | [6] | [7] | [8] | [9]

O=C(O)CCc1nc(-c2ccccc2)c(-c2ccccc2)o1
inactive: [1] | [2]

COc1ccccc1N1CCN(CCCNc2cc(=O)n(C)c(=O)n2C)CC1
inactive: [1] | [2] | [3] | [7]
active: [5] 10 µM | [8] 10 µM
